# Most compounds without a hit are left out; they make up all but 1.1% or so of the library.
# HTR5A ag ctr – activates human HTR5A in OPRM1-OPRD1 agonist counter-screen. HTR5A agonist assay, luminescence, cell-based. activation, % at 9.3 µM. 0.61% of 340,000 active. AID 504692; in the data active = activation mostly above about 9.5%, no sharp cut-off; inactive = mostly below about 7.6%;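 note: 0% = cells with vehicle only and 100% = reference agonist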
# Target sequence (P47898 whole entry, looked up): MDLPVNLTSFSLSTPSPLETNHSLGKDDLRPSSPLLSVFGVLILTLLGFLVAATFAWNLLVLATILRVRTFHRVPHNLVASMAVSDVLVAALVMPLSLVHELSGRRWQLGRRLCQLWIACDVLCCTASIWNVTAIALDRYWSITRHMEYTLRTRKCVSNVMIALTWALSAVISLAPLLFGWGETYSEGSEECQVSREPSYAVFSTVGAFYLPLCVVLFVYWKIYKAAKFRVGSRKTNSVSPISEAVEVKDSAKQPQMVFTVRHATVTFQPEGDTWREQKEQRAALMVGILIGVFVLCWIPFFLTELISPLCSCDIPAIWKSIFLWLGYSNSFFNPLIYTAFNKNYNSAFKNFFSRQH
# OPRM1-OPRD1 inv – inverse agonist of human OPRM1-OPRD1 heterodimerization; cell-based MOR-DOR heterodimer luminescence, inverse agonism; inhibition, % at 9.3 µM; 0.21% of 340,000 active; in the data active = inhibition above about 22%, passing the limit was not always enough;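 note: 0% = cells with DMSO and 100% = wells without cells with DMSO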
# HTR5A inv ctr – HTR5A inverse agonism, opioid heterodimer counter-screen | AID 504634 | inhibition, % at 9.3 µM | HTR5A cell line, luminescence | 0.083% of 340,000 active | P47898; in the data active = inhibition mostly above about 23%, no sharp cut-off; inactive = mostly below about 18%;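 note: 0% = cells with DMSO and 100% = no-cell wells with DMSO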
# MOR-DOR ag – agonists of human mu-delta opioid receptor heterodimerization. P35372+P41143. cells, OPRM1-OPRD1 heterodimerization, luminescence. activation, % at 9.3 µM. 0.3% of 340,000 active. AID 504326;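 note: 0% = vehicle-treated cells and 100% = reference agonist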
# MOR-DOR ag conf – OPRM1-OPRD1 heterodimer agonism, confirmation. shares compounds with MOR-DOR ag. cells, MOR-DOR heterodimerization, luminescence complementation. activation, % at 9.3 µM. 45% of 830 active;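 note: 0% = vehicle-treated cells and 100% = reference agonist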
# HTR5A ag ctr2 – activates human HTR5A in OPRM1-OPRD1 agonist counter-screen; shares compounds with MOR-DOR ag; HTR5A agonist counterscreen, cell luminescence; 8% of 830 active; AID 504905; activation, % at 9.3 µM; in the data active = activation above about 17%;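 note: 0% = vehicle-treated cells and 100% = reference agonist response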
# * hit, by the source's call; i = inactive; . = no result shown. Cut-off read from the data, not from the text of the source, unless noted: active = activation above about 18%; inactive = the rest.
SMILES,HTR5A ag ctr,OPRM1-OPRD1 inv,HTR5A inv ctr,MOR-DOR ag,MOR-DOR ag conf,HTR5A ag ctr2
CCCN1CCN(CCCNC(=O)CN2C(=O)c3cccnc3Oc3ccc(C)cc32)CC1,0.5,14.0,8.1,-2.8,.,.
COc1cc(C(=O)N(C)CC2CCN(CCc3cccc(C(F)(F)F)c3)CC2)ccc1C,-0.7,-38.3,17.7,7.7,.,.
COc1ccc(OC)c2nc3c(cc12)CCC3,3.8,12.1,-13.7,-2.4,.,.
Cc1ccccc1CNC(=O)CC1C(=O)NCCN1Cc1c(F)cccc1Cl (stereo not given),-1.2,16.2,3.4,-2.8,.,.
COc1ccc(CN2CCC(N(CCc3ccccc3)Cc3ccccc3)CC2)c(OC)c1,3.2,i,-9.2,107.2*,2.7,7.3
OCC1(CCc2ccccc2)CCN(Cc2cc(F)ccc2-n2cccn2)CC1,-0.9,-406.6,1.6,77.9*,92.3*,-2.8
Cc1ccc(/C=N/Nc2ccnc3cc(Cl)ccc23)c(C)c1,-2.4,-129.5,6.5,17.9,.,.
CC(=O)NCCc1c(C)n(Cc2ccccc2)c2ccccc12,4.0,16.2,-14.8,-3.3,.,.
CC(=O)NC12CC3CC(C1)CC(C(=O)N1CCN(S(=O)(=O)c4ccccc4[N+](=O)[O-])CC1)(C3)C2,-2.6,1.9,6.3,-0.5,.,.
COc1ccc([C@H]2CC(=O)C=C(c3c(C)cc(C)cc3C)C2)cc1,-0.8,-153.6,-25.2,26.6*,-0.1,3.5
O=C(NNc1cc(Cl)cc(Cl)c1)c1cccs1,-0.7,23.3,4.0,-4.6,.,.
Cc1ccccc1OCCC(=O)OCC(=O)NC1CCS(=O)(=O)C1 (stereo not given),4.7,12.2,-2.1,-2.5,.,.
CC(C)c1ccc(N(CC(=O)NCc2ccc(F)cc2)C(=O)c2csnn2)cc1,3.4,16.5,-9.4,-3.6,.,.
Cc1c(CN2CCC(n3nccc3NC(=O)C3CC3)CC2)[nH]c2ccccc12,6.6,-241.8,11.8,44.7*,0.7,31.4*
Cc1ccccc1CNC(=O)C1CCCN(c2cnccn2)C1 (stereo not given),0.6,14.0,20.4,-2.7,.,.
O=C(Cn1c(-c2ccccc2)c[n+]2ccsc12)c1ccc(Br)cc1,4.5,i,-12.0,170.9*,2.8,-1.4
O=C(Nc1ccccc1)/C(=C/c1cccc(Br)c1)NC(=O)c1ccco1,-5.7,12.1,13.7,-2.5,.,.
CCOc1ccc(/C=N/NC(=O)CC(=O)Nc2ccc(Cl)c(Cl)c2)cc1,9.3,-111.6,-32.2,21.2*,16.2,3.5
C/C(=N\NC(=O)c1nnn(-c2nonc2N)c1CSc1ccc(C)cc1)c1ccco1,4.2,13.8,-16.0,-2.6,.,.
Cc1ccc(C(=O)NCCNC(=O)c2ccc(F)cc2)cn1,-0.7,8.1,-6.2,-1.2,.,.
CSC(=Nc1ccccc1)N=C(SCc1ccccc1)N(C)C,10.6,-333.3,-40.7,76.1*,38.3*,0.0
COc1ccc(CC2NCCC3(O)CCCCC23)cc1 (stereo not given),-1.1,1.9,-28.9,-0.3,.,.
CC(C)(C)c1csc(N/N=C/c2ccc(O)cc2)n1,-1.0,-84.3,3.8,18.3*,49.5*,0.8
CCOC(=O)c1sc2nc(SCC(=O)NCc3ccco3)n(Cc3ccccc3)c(=O)c2c1C,0.0,i,1.6,150.3*,2.1,2.5
CSCCC(NS(=O)(=O)c1ccc(C)cc1)C(=O)N1CCN(C(C)=O)CC1 (stereo not given),1.2,11.2,-6.2,-2.3,.,.
SMILES,HTR5A ag ctr,OPRM1-OPRD1 inv,HTR5A inv ctr,MOR-DOR ag,MOR-DOR ag conf,HTR5A ag ctr2
OCC1(CCc2ccccc2)CCN(Cc2ccccc2Cl)CC1,-4.1,-259.5,10.6,54.8*,85.7*,2.4
CC(=O)Cc1cc(O)c2ccccc2c1OC(=O)c1ccc(Br)cc1,8.3,-100.6,0.8,19.8*,10.9,13.2
O=C(NCCc1ccccc1)C(c1cccs1)N(C(=O)CCl)c1ccc(Cl)cc1 (stereo not given),31.7*,i,-84.6,87.1*,13.5,4.0
COc1ccc2c(c1)C=C(CN1CCC(CO)(CCc3ccccc3)CC1)CO2,3.0,-180.1,-8.0,35.9*,53.8*,0.7
COc1ccc(NS(=O)(=O)c2cc(NS(=O)(=O)c3cc(C(=O)O)ccc3OC)ccc2C)cc1,-7.1,20.0,12.6,-5.1,.,.
COc1ccc(NS(=O)(=O)c2ccc3c(c2)NC(=O)CCS3)cc1Cl,-1.1,-11.3,4.1,2.2,.,.
COc1ccnc(CSC(N)=Nc2cccc(C(F)(F)F)c2)c1,5.3,10.1,-22.6,-1.9,.,.
O=C(Nc1ccc(Cl)c(Cl)c1)N(CCCN1CCOCC1)Cc1cccs1,-1.9,-140.8,5.2,27.3*,-5.0,-2.2
COc1ccc(/C=N/Nc2c(Cl)cc(Cl)cc2Cl)cc1CN1CCOCC1,-0.9,-137.8,-20.4,30.7*,5.1,3.5
CCNS(=O)(=O)c1ccc(NC(=O)Nc2ccc3c(c2)OCO3)cc1,5.5,-362.3,17.6,110.6*,72.7*,-0.2
Cc1ccc(C(CC(=O)N2CCCC2)c2ccccc2)c(O)c1 (stereo not given),2.9,-0.9,-11.2,0.2,.,.
Cc1ccccc1/C=N/Nc1ccnc2cc(Cl)ccc12,5.1,-128.7,-13.8,21.4*,22.2*,9.0
Cc1cccc(C)c1OCc1cc(C(=O)NCC2CCCCC2)no1,-0.8,-16.1,-5.8,3.0,.,.
CC(=O)Nc1sc(N/N=C/c2ccc(O)cc2)nc1-c1ccc(C)cc1,0.1,4.4,-0.3,-0.8,.,.
O=C(OCc1ccccc1)/C(=C/c1cccc(Br)c1)NC(=O)c1ccco1,1.7,-115.1,2.2,20.8*,-2.5,-3.5
CCn1cc(C(=O)N(C)Cc2ccc(OC(F)F)cc2)c(=O)c2ccc(C)nc21,-0.3,7.8,1.3,-1.6,.,.
NC1=C(Br)C(=O)c2ncccc2C1=O,2.9,-100.5,-11.4,19.6*,0.1,-18.7
Cc1ccn2cc(-c3cc4ccccc4oc3=O)nc2c1,-0.5,-102.4,-17.5,19.7*,11.9,5.5
Cc1ccc(-n2c([S-])c(C(=O)Nc3ccc(OC(F)F)cc3)[n+]3ccc(C(=O)NCCO)cc23)cc1C,-2.2,-93.1,19.5,18.6*,0.4,3.4
O=C(c1sc2ccccc2c1Cl)N(Cc1cccs1)C1CCS(=O)(=O)C1 (stereo not given),-0.1,i,0.2,161.8*,3.5,-5.6
Cc1oc2c(c1C(=O)c1ccccc1)C(=O)C(=O)c1ccccc1-2,1.0,-89.5,-2.2,18.1*,20.9*,5.3
CCc1ccc(C(=O)COC(=O)CNC(=O)c2ccc(Br)o2)cc1,3.0,20.6,5.3,-3.7,.,.
Oc1ccc(/C=N/Nc2nc(-c3ccc(Cl)cc3)cc(C(F)(F)F)n2)cc1,5.2,-124.5,-13.5,24.5*,-0.5,1.7
COC(=O)c1cccc(C23CC4(C2)[C@H](CN(Cc2cccnc2)[C@@H]4c2ccccc2)C3c2ccc(Cl)nc2)c1 (stereo not given in full),-1.6,-126.7,-4.6,23.0*,28.7*,-0.4
Cc1nc2cc(NC(=O)c3ccc([N+](=O)[O-])s3)ccc2s1,9.0,-161.1,-17.9,29.8*,1.5,5.7
COc1ccc(S(=O)(=O)N2CCOCC2)cc1NC(=O)CSc1cccc[n+]1[O-],0.4,3.4,-27.8,-0.7,.,.

# Screening data as filed in PubChem.
